“And” between values parts separate entries of the source, which are not always exact repeats. Identical values can stand only once. About 2,600 (0.6%) of roughly 430,000 compounds were called active. Cut-off read from the data, not from the text of the source: active = inhibition mostly above about 37% (no sharp cut-off); inactive = mostly below about 20%. This excerpt belongs to a sample that is enriched for actives.
Each compound was assayed on PriA–SSB C-terminal tail interaction (Klebsiella pneumoniae) (assay: inhibitors of Klebsiella pneumoniae PriA binding to SSB C-terminal tail, primary screen, biochemical, AlphaScreen (AID 1272365;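 note: plate controls were negative control peptide for no effect and reference peptide for full effect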)). Conditions: AlphaScreen SSBct-PriA binding, biotinylated peptide; at 33 µM, stronger effect = higher value.

SMILES | inhibition
O=C(Nc1nc(CCC(=O)N2CCN(c3ncccn3)CC2)cs1)NC1CCCCC1 | -9% (inactive)
N#Cc1nccnc1N1CCC(CNC(=O)c2cc(=O)c3ccccc3o2)CC1 | -11% (inactive)
O=C(O)C(NC(=O)c1ccc(Cl)cc1)=C(Cl)Cl | -6% (inactive)
Nn1c(SCC(=O)NC2CCCCC2)nnc(CCC(=O)O)c1=O | -5% (inactive)
COc1ccc(S(=O)(=O)NCc2ccccc2-c2ccsc2)cc1Cl | -26% (inactive)
O=C(c1cccc(Oc2ncccn2)c1)N1CCCC1 | -8% (inactive)
CCSc1ccccc1C(=O)N1CCN(C(=O)C2CC2c2ccccc2)CC1 (centres undefined) | -7% (inactive)
COc1ccc(CCN2COc3ccc4c(c3C2)O/C(=C\c2ccco2)C4=O)cc1OC | 3% (inactive)
CCCN1CCCc2cc(CCNC(=O)CCC3CCCC3)ccc21 | 63% (active)
CCOC(=O)c1c(-c2ccc(F)cc2)csc1NC(=O)CSc1n[nH]c(N)n1 | 9% (inactive)
O=C(c1cc(Cl)sc1Cl)N(CC1CCCO1)c1nc2c(F)cc(F)cc2s1 (centres undefined) | -20% (inactive)
Cc1ccc2c(CC(=O)NCc3ccccc3Cl)cc(=O)oc2c1 | -3% (inactive)
COc1ccc2nc(N=C(N)NC(=O)N3c4ccccc4Sc4ccccc43)nc(C)c2c1 | -5.89% (inactive)
O=C(Nc1nc2ccccc2s1)C(=O)NC1CC1 | 3% (inactive)
Cc1cc(-c2nnc(NC(=O)C(c3ccccc3)c3ccccc3)o2)n(C)n1 | 61% (active)
Cc1ccccc1C(=O)NCC(c1ccco1)N1CCc2ccccc21 (centres undefined) | -7.16% (inactive)
CC1CCN(c2ccc(C(=O)Nc3nnc(C4CC4)s3)cc2[N+](=O)[O-])CC1 | -10.1% (inactive)
CC(C)C(=NNc1ccccc1[N+](=O)[O-])c1ccccc1 | 64.3% (active)
CS(=O)(=O)N1CCC(CNC(=O)c2nc3ccccc3s2)CC1 | -21% (inactive)
CC(C)C(NC(=O)c1ccc([N+](=O)[O-])cc1)c1nc2ccccc2[nH]1 (centres undefined) | -6% (inactive)
NS(=O)(=O)c1ccc(NC(=O)c2cn(Cc3cccc(F)c3)nc2OCc2cccc(F)c2)cc1 | -16% (inactive)
CCOc1cc(/C=C2/N=C(c3ccc(C(C)(C)C)cc3)OC2=O)cc(Cl)c1OS(C)(=O)=O | 62.1% (active)
COc1ccc(NC(=O)CCSc2ccc(C)cc2)c([N+](=O)[O-])c1 | 62% (active)
Fc1cc(Br)ccc1NC(=S)Nc1cccnc1 | -8.39% (inactive)
O=C1c2ccccc2C(=O)c2c1cccc2N1CCN(C/C=C/c2ccccc2)CC1 | 68.2% (active)

SMILES | inhibition
COc1cc(NC(=O)CSc2ccc(-c3cccnc3)nn2)cc(OC)c1 | 6.7% (inactive)
C=CCOc1ccc(C(O)=C2C(=O)C(=O)N(CCOC)C2c2cccnc2)cc1 (centres undefined) | 0.46% (inactive)
COc1ccc(NC(=O)NCc2ccc3c(c2)OCO3)c(OC)c1 | -0.59% (inactive)
COc1ncc(Br)c2ncccc12 | -7% (inactive)
Cn1cccc1CN(Cc1cccs1)C(=O)c1ccccc1S(=O)(=O)C(F)F | 20% (inactive)
Cc1cc(C(=O)NCC2CCCN2c2ccccc2)no1 (centres undefined) | 0% (inactive)
CC(=O)Nc1ccc(S(=O)(=O)N2CCN(S(=O)(=O)c3ccc(C)cc3)CC2)cc1 | -19% (inactive)
Cn1ccc(C(=O)Nc2ccc(F)cc2)n1 | 8% (inactive)
COc1ccccc1C(CNC(=O)c1ccc2c(c1)OCO2)OC (centres undefined) | -10% (inactive)
CCOc1ccc2nc(N(Cc3ccncc3)C(=O)Cc3ccc(F)cc3)sc2c1 | 13% (inactive)
NC(=O)C1CCN(C(=O)N[C@H]2CC(=O)N(c3ccc(F)cc3)C2)CC1 | 2% (inactive)
C=C1Cn2c(nnc2-c2ccc(Br)cc2)S1 | 97% (active)
CCc1nc(-c2ccc(N3CCN(C(=O)c4cc5cccc(OC)c5o4)CC3)nc2)no1 | -1% (inactive)
c1ccc(-c2nnc3c4ccccc4c4ccccc4c3n2)nc1 | 81% (active)
O=C(CSc1ccccc1)Nc1nc(-c2ccccn2)cs1 | -20% (inactive)
Cc1c(C(=O)NC(=S)NCc2cccnc2)oc2ccccc12 | -8.37% (inactive)
COc1ccc(F)cc1S(=O)(=O)Nc1ccc2c(c1)CCCN2S(=O)(=O)c1ccccc1 | 1% (inactive)
Cc1ccc(C)c(CSc2nnc3n(C)c(=O)c4ccc(C(=O)NC5CCCC5)cc4n23)c1 | 0% (inactive)
Cc1cc(C)c(S(=O)(=O)Nc2ccc3c(c2)CCCN3C(=O)c2ccco2)c(C)c1 | 0% (inactive)
O=C(NCC1(c2ccsc2)CCCC1)Nc1cccs1 | 53% (active)
CC1CCCC(C)N1N=Cc1ccc([N+](=O)[O-])cc1 (centres undefined) | 46.8% (active)
O=C(CCN1CCOCC1)N1N=C(c2ccccc2)CC1c1cccc([N+](=O)[O-])c1 (centres undefined) | 8% (inactive)
CCOc1ccc(S(=O)(=O)NCCCn2nc(-c3ccncc3)ccc2=O)cc1 | -20% (inactive)
CC(=O)c1c(C)n(-c2ccc(C)cc2)c2ccc(O)cc12 | -0.78% (inactive)
CS(=O)(=O)N1CCC(CNC(=O)c2ccc(OC(F)(F)F)cc2)CC1 | -25% (inactive)

SMILES | inhibition
O=C(Cc1cc(=O)[nH]c(SCc2cccc(Cl)c2)n1)Nc1ccc2c(c1)OCCO2 | 12% (inactive)
Cn1cccc1-c1noc(CNC(=O)c2n[nH]c(=O)c3ccccc23)n1 | -3% (inactive)
COc1cc(CO)ccc1OCC(=O)Nc1cccc2ccccc12 | -4.4% (inactive)
CN(C)CCCN(C(=O)c1ccc(S(=O)(=O)N2CCCc3ccccc32)cc1)c1nc2ccc(F)cc2s1 | 42% (active)
Cn1nnc2c(N3CC(C(=O)Nc4ccc5cn[nH]c5c4)C3)ncnc21 | 2% (inactive)
CN(c1ccccc1)c1ccc([N+](=O)[O-])c2nonc12 | 32.9% (inactive)
Cc1ccc(-n2ncc3c(=O)[nH]c(-n4nc(C)cc4NC(=O)Cc4ccccc4)nc32)cc1 | -5% (inactive)
O=[N+]([O-])c1ccccc1NN=Cc1cccc(O)c1O | 0.72% (inactive)
Cc1ccc(CN2CC(C(=O)N3CCN(S(=O)(=O)c4ccccc4)CC3)CC2=O)cc1 (centres undefined) | -17.9% (inactive)
O=C(NN=Cc1cc(Cl)cc([N+](=O)[O-])c1O)c1cccc(S(=O)(=O)N2CCOCC2)c1 | 41.7% (active)
CCc1ccc2nc(Nc3nc4ccc(NC(C)=O)cc4s3)sc2c1 | 2% (inactive)
NS(=O)(=O)c1ccc(CNC(=O)c2ccc(Cl)cc2[N+](=O)[O-])cc1 | -24.6% (inactive)
O=C(c1ccc(N2CCCCC2)nn1)N(Cc1ccccc1)c1ccccn1 | -19% (inactive)
O=C(Nc1cccc(-c2nc3ccccc3s2)c1)c1ccc([N+](=O)[O-])cc1 | -2% (inactive)
COc1cccc2cc(C(=O)C3=C(O)C(=O)N(CCN(C)C)[C@@H]3c3ccccc3F)oc12 | -20% (inactive)
CCOC(=O)c1ccc(NNC(C)=O)c([N+](=O)[O-])c1 | 3.85% (inactive)
CC1=NN(CCN2CCN(c3ccc(F)cc3)CC2)c2nc3c(c(=O)n(C)c(=O)n3C)n2C1 | 6% (inactive) and -7% (inactive)
CN(C)C(CNC(=O)Nc1ccc2c(c1)OCO2)c1ccsc1 (centres undefined) | -7% (inactive)
CS(=O)(=O)N1CCC[C@H]1C(=O)Nc1nc(-c2ccccn2)cs1 | 75% (active)
CC(Cc1cccs1)NC(=O)Cc1ccccc1Cl (centres undefined) | -11% (inactive)
Cc1ccc(C(=O)N/C(=C\c2cccs2)C(=O)NCCc2ccccn2)cc1C | -25.3% (inactive)
COc1ccc(NC(=O)NCC(c2ccc3c(c2)CCCN3C)N2CCCC2)cc1OC (centres undefined) | 25% (inactive)
CC(C)n1cnc2c(NCc3ccccc3)cc(OCC3CCN(C)CC3)cc21 | 53.1% (active)
COc1ccc(-c2nnc(SC(=O)N3c4ccccc4Sc4ccccc43)o2)cc1 | 42.2% (active)
COc1ccc2nc(N(CCN(C)C)C(=O)c3ccc(S(=O)(=O)N4CCCc5ccccc54)cc3)sc2c1 | 41% (active)

SMILES | inhibition
O=C(CN1C(=O)COc2ccccc21)Nc1ccc(F)cc1 | 48.3% (active)
Cn1ccnc1S(=O)(=O)C1CCN(C(=O)c2ccc3nsnc3c2)CC1 | -12% (inactive)
CCOC(=O)CNC(=O)CSc1ccc2nnc(-c3cccnc3)n2n1 | 2.63% (inactive)
O=C(c1ccc(F)cc1)c1cn(Cc2ccc(F)cc2)c2cc3c(cc2c1=O)OCCO3 | 115% (active)
c1cncc(-c2nnc3sc(-c4cc5ccccc5o4)nn23)c1 | -28% (inactive)
Cc1cc(OCC(=O)NCCc2ccccc2)ccc1C(C)C | -16% (inactive) and -56% (inactive)
COCCN(Cc1ccncc1)C(=O)c1ccco1 | -8% (inactive)
O=C(Cn1c(C2CC2)nc2c(cnn2-c2ccccc2)c1=O)Nc1cccc(Cl)c1 | 2% (inactive)
O=C(NCCc1ccc(N2CCCC2)cc1)c1ccco1 | -19% (inactive)
CCc1nc2ccccc2c(=O)n1N=Cc1ccc(OC)cc1 | 4.76% (inactive)
COc1ccc(OC)c(Nc2nc(CC(=O)Nc3nc4ccccc4s3)cs2)c1 | 38% (active)
CCOc1ccccc1C(=O)N1CCN(c2ccc(-c3ccccn3)nn2)CC1 | 100% (active)
CC(=O)Nc1ccc(N2C(=O)c3cccc4cccc(c34)C2=O)cc1 | 5% (inactive)
NC(=O)c1ccccc1OCC#CCNS(=O)(=O)Cc1ccc(Cl)cc1 | -1% (inactive)
COc1ccc(S(=O)(=O)N2CCOCC2)cc1NC(=O)CSc1cc(C)ccc1C | 49.7% (active)
O=[N+]([O-])c1ccc(C=NN2CCN(c3ccc(Cl)cc3)CC2)cc1 | -20.9% (inactive)
O=C(NCc1ccc2c(c1)OCO2)c1csc(Nc2ccccc2)n1 | 0% (active)
CCOC(=O)c1c(NC(=O)CSc2nnc(CN3CCOCC3)n2C)sc2c1CCCC2 | -3.23% (inactive)
CN(C)CCCN(C(=O)c1ccccc1)c1nc2c(F)cc(F)cc2s1 | 5% (inactive)
Cc1cc(C)c(S(=O)(=O)NCCC(=O)NCc2cccnc2)cc1N(C)S(C)(=O)=O | -9% (inactive)
COc1ccc(N2CCn3c(SCC(=O)Nc4ccc(OC)cc4OC)nnc32)cc1 | -12% (inactive)
COc1ccc(S(=O)(=O)NCCn2nc(-c3ccncc3)ccc2=O)cc1F | -6% (inactive)
O=S(=O)(Cc1ccccc1)NCC1CCN(c2cnccn2)CC1 | -1% (inactive)
CC(=O)OCC1OC(Oc2ccc(C(=O)/C=C/c3ccccc3)cc2)C(OC(C)=O)C(OC(C)=O)C1OC(C)=O (centres undefined) | 5% (inactive)

From PubChem BioAssay AID1272365 (Small Molecule Screening Facility, UW Madison, 2018)
